The text below walks through data of paper PMC7862700, “An all-to-all approach to the identification of sequence-specific readers for epigenetic DNA modifications on cytosine”.

Test in all cases: DAPPL (digital affinity profiling via proximity ligation, sequencing); 10 mM Tris-HCl pH 7.5, 50 mM NaCl, 1 mM DTT, 4% glycerol, room temperature, 30 min; GST-TFs on glutathione beads, 16-mer random dsDNA library, 0.1% formaldehyde crosslink after washing; high values mean tight binding
Settings in all cases: protein: recombinant; tags: N-terminal GST; dsDNA, one strand shown

For one test, the target named is T1, ERF (Homo sapiens, UniProt P50548 1-548).
T1 sequence: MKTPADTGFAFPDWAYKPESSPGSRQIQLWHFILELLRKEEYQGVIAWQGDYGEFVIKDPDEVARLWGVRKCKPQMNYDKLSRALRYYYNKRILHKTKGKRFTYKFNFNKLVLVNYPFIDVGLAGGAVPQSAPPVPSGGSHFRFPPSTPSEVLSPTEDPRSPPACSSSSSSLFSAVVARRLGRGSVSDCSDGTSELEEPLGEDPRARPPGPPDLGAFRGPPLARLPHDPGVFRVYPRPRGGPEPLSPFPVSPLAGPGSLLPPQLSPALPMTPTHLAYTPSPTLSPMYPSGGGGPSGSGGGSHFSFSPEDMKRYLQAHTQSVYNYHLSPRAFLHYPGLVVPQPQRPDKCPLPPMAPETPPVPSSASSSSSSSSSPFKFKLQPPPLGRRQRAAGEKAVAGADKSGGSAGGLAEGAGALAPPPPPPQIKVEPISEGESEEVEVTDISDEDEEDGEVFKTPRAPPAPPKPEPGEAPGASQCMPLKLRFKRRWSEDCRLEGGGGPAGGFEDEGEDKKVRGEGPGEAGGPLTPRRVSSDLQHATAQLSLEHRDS
An outline of the steps:
(§1)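 Binding signal is given per hexamer as its read frequency for a factor divided by its frequency in the tag-only sample. GST-fused human transcription factors were expressed in yeast, captured on glutathione beads, barcoded with DNA and pooled with that sample, then incubated with 200 nmole of a 16-mer random double-stranded DNA library in Tris/NaCl/DTT/glycerol buffer for 30 min at room temperature. The pools were then washed, crosslinked, proximity-ligated, amplified by PCR and sequenced on an Illumina NextSeq500.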

Another test addresses T2, ETV3L (Homo sapiens, UniProt Q6ZN32 1-361).
T2 sequence: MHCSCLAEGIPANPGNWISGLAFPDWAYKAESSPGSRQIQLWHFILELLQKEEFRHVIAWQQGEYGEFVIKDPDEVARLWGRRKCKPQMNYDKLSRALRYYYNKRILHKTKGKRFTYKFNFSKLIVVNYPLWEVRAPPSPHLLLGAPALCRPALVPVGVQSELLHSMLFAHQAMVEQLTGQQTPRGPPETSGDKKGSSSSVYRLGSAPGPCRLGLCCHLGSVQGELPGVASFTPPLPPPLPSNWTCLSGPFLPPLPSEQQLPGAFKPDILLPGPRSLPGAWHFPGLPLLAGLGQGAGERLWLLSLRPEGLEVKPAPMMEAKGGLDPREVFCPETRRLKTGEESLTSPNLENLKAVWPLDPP
An outline of the steps: as §1

In another test the target is T3, ETS2 (Homo sapiens, UniProt P15036 1-469).
T3 sequence: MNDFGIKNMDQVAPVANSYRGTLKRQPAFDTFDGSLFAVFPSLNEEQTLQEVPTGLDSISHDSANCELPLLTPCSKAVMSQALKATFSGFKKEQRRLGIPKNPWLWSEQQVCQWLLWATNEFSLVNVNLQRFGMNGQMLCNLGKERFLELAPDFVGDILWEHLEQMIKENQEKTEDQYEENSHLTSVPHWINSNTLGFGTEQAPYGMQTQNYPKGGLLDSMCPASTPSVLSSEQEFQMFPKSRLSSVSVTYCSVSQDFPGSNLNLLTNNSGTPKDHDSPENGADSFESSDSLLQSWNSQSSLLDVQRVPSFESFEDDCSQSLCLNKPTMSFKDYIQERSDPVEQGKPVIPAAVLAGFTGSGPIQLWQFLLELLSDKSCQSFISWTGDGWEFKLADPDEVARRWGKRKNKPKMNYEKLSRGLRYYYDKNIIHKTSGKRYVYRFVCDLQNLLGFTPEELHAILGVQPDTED
The method, boiled down:
as §1

Another test has as its target T4, SPDEF (Homo sapiens, UniProt O95238 1-335).
T4 sequence: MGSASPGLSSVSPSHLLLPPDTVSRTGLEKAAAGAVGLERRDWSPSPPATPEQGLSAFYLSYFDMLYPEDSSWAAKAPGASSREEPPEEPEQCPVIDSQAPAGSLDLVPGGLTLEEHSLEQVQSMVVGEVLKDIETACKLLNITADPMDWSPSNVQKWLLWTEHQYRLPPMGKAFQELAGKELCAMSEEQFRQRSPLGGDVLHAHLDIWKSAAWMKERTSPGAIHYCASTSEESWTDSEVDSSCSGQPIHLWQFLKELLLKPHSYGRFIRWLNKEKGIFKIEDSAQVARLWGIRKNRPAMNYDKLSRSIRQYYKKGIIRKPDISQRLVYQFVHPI
The method, boiled down:
as §1

In another test the target is T5, ETV7 (Homo sapiens, UniProt Q9Y603 1-341).
T5 sequence: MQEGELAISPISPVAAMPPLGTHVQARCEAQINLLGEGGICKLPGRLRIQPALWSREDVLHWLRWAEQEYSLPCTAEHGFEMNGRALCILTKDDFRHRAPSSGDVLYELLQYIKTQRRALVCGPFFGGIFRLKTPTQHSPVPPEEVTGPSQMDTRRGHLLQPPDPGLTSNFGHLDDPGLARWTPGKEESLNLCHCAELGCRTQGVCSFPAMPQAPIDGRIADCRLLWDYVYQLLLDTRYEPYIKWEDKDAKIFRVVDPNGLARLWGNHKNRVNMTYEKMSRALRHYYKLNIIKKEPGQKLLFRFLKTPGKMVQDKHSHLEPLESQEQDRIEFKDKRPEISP
The method, boiled down:
as §1

In the next test the target is T6, ELF5 (Homo sapiens, UniProt Q9UKW6-2 1-255).
T6 sequence: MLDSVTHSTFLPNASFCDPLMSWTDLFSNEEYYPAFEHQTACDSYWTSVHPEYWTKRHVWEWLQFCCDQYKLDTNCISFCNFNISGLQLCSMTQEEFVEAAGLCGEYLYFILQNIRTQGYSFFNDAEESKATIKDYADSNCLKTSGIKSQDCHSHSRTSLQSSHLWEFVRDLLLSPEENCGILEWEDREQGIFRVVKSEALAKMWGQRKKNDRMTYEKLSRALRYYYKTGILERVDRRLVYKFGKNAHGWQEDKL
The method, boiled down: as §1

In a further test the target is T7, ETV3 (Homo sapiens, UniProt P41162-2 1-143).
T7 sequence: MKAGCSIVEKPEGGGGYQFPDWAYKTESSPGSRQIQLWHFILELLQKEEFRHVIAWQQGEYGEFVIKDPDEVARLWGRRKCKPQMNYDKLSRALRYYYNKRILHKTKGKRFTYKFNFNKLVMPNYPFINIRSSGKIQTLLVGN
The method, boiled down:
as §1

Another test has as its target ETV6 (Homo sapiens, UniProt P41212 1-452). The method, boiled down:
as §1

Chain of ETV6 (P41212 whole entry): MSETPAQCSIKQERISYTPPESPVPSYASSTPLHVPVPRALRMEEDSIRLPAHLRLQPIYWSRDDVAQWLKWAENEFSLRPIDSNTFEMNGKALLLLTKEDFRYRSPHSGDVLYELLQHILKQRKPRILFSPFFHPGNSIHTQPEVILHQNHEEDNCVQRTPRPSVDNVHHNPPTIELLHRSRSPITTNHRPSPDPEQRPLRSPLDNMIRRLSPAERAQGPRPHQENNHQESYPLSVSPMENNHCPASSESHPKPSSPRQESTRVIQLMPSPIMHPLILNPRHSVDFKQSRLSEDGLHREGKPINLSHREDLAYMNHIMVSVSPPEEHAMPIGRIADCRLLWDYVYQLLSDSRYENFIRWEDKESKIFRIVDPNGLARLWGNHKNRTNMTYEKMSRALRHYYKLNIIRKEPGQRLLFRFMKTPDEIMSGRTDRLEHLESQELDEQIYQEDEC

For the sequence TCTGTC, the binding signal was 1.31 fold enrichment (6-mer frequency, TF over GST control) with ERF; 1.19 fold enrichment (6-mer frequency, TF over GST control) with ETV3L; 1.23 fold enrichment (6-mer frequency, TF over GST control) in the test with ETS2; 1.15 fold enrichment (6-mer frequency, TF over GST control) in the test with SPDEF; 1.14 fold enrichment (6-mer frequency, TF over GST control) with ETV7; 1.16 fold enrichment (6-mer frequency, TF over GST control) with ELF5. Besides, the binding signal in the test with ETV3 was 1.05 fold enrichment (6-mer frequency, TF over GST control); with ETV6, 1.23 fold enrichment (6-mer frequency, TF over GST control).

Take GGATGT: the binding signal with ERF was 1.41 fold enrichment (6-mer frequency, TF over GST control); with ETV3L it was 1.63 fold enrichment (6-mer frequency, TF over GST control); in the test with ETS2, 1.72 fold enrichment (6-mer frequency, TF over GST control); with SPDEF, 3.07 fold enrichment (6-mer frequency, TF over GST control); in the test with ETV7 it was 1.45 fold enrichment (6-mer frequency, TF over GST control); with ELF5, 1.87 fold enrichment (6-mer frequency, TF over GST control). In addition, the binding signal was 1.78 fold enrichment (6-mer frequency, TF over GST control) in the test with ETV3 and 1.66 fold enrichment (6-mer frequency, TF over GST control) with ETV6.

Regarding ATAGTT, the binding signal was 1.23 fold enrichment (6-mer frequency, TF over GST control) with ERF; 1.27 fold enrichment (6-mer frequency, TF over GST control) with ETV3L; 1.18 fold enrichment (6-mer frequency, TF over GST control) with ETS2; 1.12 fold enrichment (6-mer frequency, TF over GST control) in the test with SPDEF; 1.19 fold enrichment (6-mer frequency, TF over GST control) with ETV7; 1.12 fold enrichment (6-mer frequency, TF over GST control) with ELF5. Also, the binding signal with ETV3 was 1.31 fold enrichment (6-mer frequency, TF over GST control); with ETV6, 1.21 fold enrichment (6-mer frequency, TF over GST control).

On to ACGTAC, for which the binding signal was 1.16 fold enrichment (6-mer frequency, TF over GST control) with ERF; 1.12 fold enrichment (6-mer frequency, TF over GST control) with ETV3L; 1.19 fold enrichment (6-mer frequency, TF over GST control) in the test with ETS2; 1.13 fold enrichment (6-mer frequency, TF over GST control) in the test with SPDEF; 1.24 fold enrichment (6-mer frequency, TF over GST control) with ETV7; 1.15 fold enrichment (6-mer frequency, TF over GST control) in the test with ELF5. In addition, the binding signal in the test with ETV3 is 1.12 fold enrichment (6-mer frequency, TF over GST control); in the test with ETV6, 1.25 fold enrichment (6-mer frequency, TF over GST control).

Take GTACTC: the binding signal was 1.06 fold enrichment (6-mer frequency, TF over GST control) in the test with ERF; 1.15 fold enrichment (6-mer frequency, TF over GST control) in the test with ETV3L; 1.13 fold enrichment (6-mer frequency, TF over GST control) with ETS2; 1.02 fold enrichment (6-mer frequency, TF over GST control) with SPDEF; 1 fold enrichment (6-mer frequency, TF over GST control) with ETV7; 1.12 fold enrichment (6-mer frequency, TF over GST control) with ELF5. For the same sequence, the binding signal in the test with ETV3 was 1.11 fold enrichment (6-mer frequency, TF over GST control); in the test with ETV6, 1.14 fold enrichment (6-mer frequency, TF over GST control).

Consider CTTTCT, for which the binding signal with ERF was 1.63 fold enrichment (6-mer frequency, TF over GST control); with ETV3L it was 1.5 fold enrichment (6-mer frequency, TF over GST control); in the test with ETS2 it was 1.55 fold enrichment (6-mer frequency, TF over GST control); with SPDEF, 1.44 fold enrichment (6-mer frequency, TF over GST control); with ETV7, 1.46 fold enrichment (6-mer frequency, TF over GST control); with ELF5, 1.5 fold enrichment (6-mer frequency, TF over GST control). Also, the binding signal is 1.52 fold enrichment (6-mer frequency, TF over GST control) with ETV3 and 1.52 fold enrichment (6-mer frequency, TF over GST control) with ETV6.
